In the supplement of paper PMC3334620:
In all, about 33,000 sequences were measured (“E-score (-0.5 to 0.5)”: median about -0.0034, highest 2% from about 0.25 on). What follows is part of a selection rich in the highest values, with near analogues and random picks from the rest.

Target: T1, Yap3 (UniProt P38749)
T1 sequence: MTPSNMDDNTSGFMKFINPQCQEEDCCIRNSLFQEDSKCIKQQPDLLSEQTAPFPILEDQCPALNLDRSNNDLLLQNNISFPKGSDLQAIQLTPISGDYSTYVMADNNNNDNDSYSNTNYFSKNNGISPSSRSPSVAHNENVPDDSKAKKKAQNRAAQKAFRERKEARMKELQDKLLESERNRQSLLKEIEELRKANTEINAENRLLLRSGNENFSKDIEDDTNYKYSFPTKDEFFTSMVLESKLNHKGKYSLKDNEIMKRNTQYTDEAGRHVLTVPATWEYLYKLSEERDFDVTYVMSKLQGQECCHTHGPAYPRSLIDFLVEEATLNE
Test: PBM E-score (8-mer binding enrichment) (E-score (-0.5 to 0.5)); higher = stronger / more preferred TF binding
Details: protein concentration: 100 nM; construct: GST-full length
Description: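 Universal 'all 10-mer' protein binding microarrays (Agilent AMADID 015681) probed with GST-tagged S. cerevisiae TFs (full-length or DBD) made by in vitro transcription/translation (PURExpress), about 100-200 nM. Bound TF was detected with fluorescent anti-GST. Each ungapped 8-mer (which stands for itself and its reverse complement) is scored by the PBM enrichment score (E-score), a modified Wilcoxon-Mann-Whitney statistic from -0.5 to +0.5, computed with the Universal PBM Analysis Suite. Scale: above 0.35 generally sequence-specific binding.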

Sequence	PBM E-score
ATTGGTAA	0.304
TAAAACAA	0.0703
CATTTATC	0.198
CATATAAG	0.113
GTTTAAAA	0.0984
AAACCTCG	-0.132
GGGGGACC	-0.358
CAAATGAA	0.14
TCTTCAAA	0.0414
CTACGTCA	-0.0902
ACCCGGGT	-0.12
CCTATTGA	0.0457
ATCCAGTG	0.0972
CCCCAACA	-0.111
GTATCATA	0.276
AGAATAAA	0.261
GATGACAC	0.132
ACTGCCAG	-0.0114
ACACCACA	0.0359
AGTATTAT	0.1
TAGAGCAA	-0.0378
AAAGTACC	0.176
CGTAATGC	0.203
CTACTGCC	-0.0886
ATTAAAAA	0.285

Sequence	PBM E-score
TATTAATA	0.301
ACTTGTCC	0.0688
TTAATTAA	0.0675
AAATAGAA	0.0373
GTATTACA	0.291
CTAGTATC	0.0604
ACCTAGGG	-0.0254
GCATTAAA	0.177
CTGTAAGA	-0.0157
ATGTATTA	0.178
AGTCAGGG	-0.185
GATTCACA	0.00517
GATTATTA	0.198
AAGAACAG	0.0639
AATTAGGG	-0.107
AATAAAGT	0.262
ATATAATG	0.2
CGGGCCTA	-0.255
ATAATCAG	0.126
CTTATTAA	0.339
AGCTGGAA	-0.178
CTATACAA	0.189
ATCACTCG	0.0758
TCCGCAAA	0.0357
ATATTCTC	0.295

Sequence	PBM E-score
TGGTAGAA	-0.0125
ACATTGTG	0.0748
ACAGCAGG	-0.126
AATTACCA	0.256
AATATGTA	0.222
GGACATGA	-0.0945
CCATTGTC	0.0818
CCGCGCGG	0.293
ATAAGATG	0.176
ACATGTAT	0.262
ATTACGAA	0.329
AATTTGAA	0.131
AGCTCAGG	-0.0122
AATATATC	0.157
AGATCACG	0.128
GCAGCAAA	-0.0366
TGCGTGAA	0.107
CCAGTAAC	0.0196
GCAGGTTA	-0.0925
ATAATGGA	0.188
AATATTCC	0.281
ATGTAATG	0.151
ACTTTATA	0.259
AAACGAGT	0.217
AATTCGCC	0.125

Sequence	PBM E-score
GAGGCCAC	-0.223
GCTGCATA	0.0463
CGATGGAC	-0.0566
CAGCTGCC	-0.0739
ATATTTTG	0.157
ACCCCTTC	-0.182
CTTACGAA	0.259
CATTACTA	0.292
TAAATATA	0.297
AGAATCGA	0.0567
AAAATTGC	0.0358
AATTTATG	0.252
CAGAAGCA	0.137
GAAAATCA	0.132
GTTATATA	0.224
ATTAGTTG	0.192
GCATACGA	-0.062
CGCTATCC	0.0718
ATTTTAAC	0.149
AAAATTAA	0.138
GTATCTGA	0.133
CTTAATTA	0.174
CCAGCAGA	-0.17
ATAATGTC	0.195
CAACATTG	0.115

Sequence	PBM E-score
ATTCATTA	0.174
CCTAATTC	0.036
CCGGCCAG	-0.181
ACCAATAT	0.254
ATGTAACA	0.256
AATGTGAC	0.145
ATCGTAAG	0.137
CGTTCATA	-0.0126
GCAACCCA	-0.11
CACCCATG	-0.014
AAGGAAAA	0.156
CTCTATAA	0.0647
ATTATCAC	0.282
CTTAACAC	0.114
AGATGATA	0.08
ATATTTAC	0.208
CAAAAACG	0.136
CAATTAGA	0.0631
AAAGCTGT	0.15
CACGCCAA	-0.0782
ACAGGTCG	-0.0506
GAAAACAA	0.199
GCCTATGA	-0.134
CAAGGTAG	-0.142
AAACTAAC	0.232

Sequence	PBM E-score
ACTTAAGT	0.193
ACCTAATC	0.245
CGATGGCC	-0.0485
CCTAATCC	0.0254
CTTATCAC	-0.0604
ACCTCTGG	-0.158
GGGATTGA	-0.173
GCCAATCA	-0.169
GCGGTAGA	0.00783
GTAATGGA	0.288
ACAGACGC	-0.168
AGACCATA	0.156
GGAAAAAC	0.3
AAGAGTAA	0.0872
GTTGTTTA	0.273
CGTATTAA	0.0173
CATATCAA	0.275
AGACTGTC	-0.163
CCCGACCG	-0.3
ACTTATAT	0.29
CCTATTAA	0.0368
AACTTGAT	0.15
AAATCCTT	-0.0476
CAGCGACG	-0.0734
ATTGCAAG	0.0639

Sequence	PBM E-score
GTACAAGA	0.0226
ATAATAGA	0.184
ACAACGCG	0.0663
CAGAACAA	0.248
TACAACTA	-0.028
TCCTACAA	0.0495
CGATCGTA	0.126
ACTTTGTA	0.0238
CGAAGTAA	0.0985
AATTATGC	0.273
AATATGAG	0.0655
CGTCCCTA	-0.206
GGATCCAA	0.138
AATCAATC	0.139
AACTGCTA	0.00439
GCTAATGA	0.0606
AATTTTAG	0.107
AAATATTG	0.269
CGAGTTGA	0.0975
ATATTAAC	0.274
AGTAGCCA	-0.141
AGGCTAGG	-0.199
